From the supplement of paper PMC9801561
± gives the standard deviation of the averaged measurements.

How the values were obtained:
[1] = system: Escherichia coli Nissle 1917; assay: area under OmniLog respiration curve over 48 h (OmniLog units x h); higher = more growth / nutrient utilisation; extreme values may be limits of the assay; conditions: incubation: 48 h, 37 °C
[2] = system: Escherichia coli Nissle 1917; assay: DuctApe activity index of respiration/growth curve (0 no growth to 9 maximum) (index 0-9); higher = more growth / nutrient utilisation, active = 3 or more; extreme values may be limits of the assay; conditions: incubation: 48 h, 37 °C
[3] = nutrient role: C-Source, alcohol
[4] = nutrient role: C-Source, carboxylic acid
[5] = nutrient role: sole nitrogen source (pyruvate carbon)
[6] = nutrient role: C-Source, carbohydrate
[7] = nutrient role: sole phosphorus source (pyruvate carbon)
[8] = nutrient role: sole sulfur source (pyruvate carbon)
[9] = nutrient role: C-Source, amino acid
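Throughout, for DuctApe activity index of respiration/growth curve (0 no growth to 9 maximum): biolog PM4 phosphorus and sulfur plates, tetrazolium violet dye reduction read in the OmniLog every 15 min, kinetic curves scored by DuctApe, each plate run in triplicate.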

CC(O)CO (stereo not drawn) [1,2-Propanediol]
area under OmniLog respiration curve [1, 3]: 123 ± 100
DuctApe activity index [2, 3]: 1.33 (inactive)

O=C(O)Cc1cccc(O)c1 [m-Hydroxyphenyl Acetic acid]
area under OmniLog respiration curve [1, 4]: 114 ± 120
DuctApe activity index [2, 4]: 0.667 (inactive)

CCCCN [N-Butylamine]
area under OmniLog respiration curve [1, 5]: 5.65 ± 1.6
DuctApe activity index [2, 5]: 0 (inactive)

O=C(O)C[C@H](O)C(=O)O [L-Malic acid]
area under OmniLog respiration curve [1, 4]: 8910 ± 230
DuctApe activity index [2, 4]: 8.67 (active)

NCCc1c[nH]cn1 [Histamine]
area under OmniLog respiration curve [1, 5]: 5.03 ± 0.54
DuctApe activity index [2, 5]: 0 (inactive)

OC[C@@H](O)[C@@H](O[C@@H]1O[C@H](CO)[C@H](O)[C@H](O)[C@H]1O)[C@H](O)[C@@H](O)CO [D-Lactitol]
area under OmniLog respiration curve [1, 6]: 5600 ± 540
DuctApe activity index [2, 6]: 7 (active)

O=c1ccn([C@@H]2O[C@H](CO)[C@@H](OP(=O)(O)O)[C@H]2O)c(=O)[nH]1 [Uridine 3`-Monophosphate]
area under OmniLog respiration curve [1, 7]: 9010 ± 750
DuctApe activity index [2, 7]: 8.67 (active)

C[C@@H](O)CC(=O)O [b-Hydroxybutyric acid]
area under OmniLog respiration curve [1, 4]: 186 ± 53
DuctApe activity index [2, 4]: 1 (inactive)

OC[C@@H]1OC(O)[C@@H](O)[C@H](O)[C@H]1O (stereo partly drawn) [L-Glucose]
area under OmniLog respiration curve [1, 6]: 29.9 ± 43
DuctApe activity index [2, 6]: 0 (inactive)

C[C@H](N)C(=O)N[C@@H](Cc1cnc[nH]1)C(=O)O
area under OmniLog respiration curve [1, 5]: 6900 ± 1400
DuctApe activity index [2, 5]: 7.67 (active)

CC1OC(O)C(O)C(O)C1O [L-Fucose]
area under OmniLog respiration curve [1, 6]: 7650 ± 700
DuctApe activity index [2, 6]: 7.67 (active)

CO[C@H]1O[C@H](CO)[C@@H](O)[C@H](O)[C@@H]1O [a-Methyl-D-Mannoside]
area under OmniLog respiration curve [1, 6]: 16.9 ± 21
DuctApe activity index [2, 6]: 0 (inactive)

O[C@@H]1[C@H](O)[C@H](O)CO[C@H]1O [D-Ribose]
area under OmniLog respiration curve [1, 6]: 9520 ± 880
DuctApe activity index [2, 6]: 8.67 (active)

OC1OC[C@@H](O)[C@H](O)[C@H]1O (stereo partly drawn) [D-Xylose]
area under OmniLog respiration curve [1, 6]: 9160 ± 580
DuctApe activity index [2, 6]: 8.67 (active)

CS(=O)(=O)O [Methane Sulfonic acid]
area under OmniLog respiration curve [1, 8]: 5490 ± 300
DuctApe activity index [2, 8]: 6.67 (active)

Nc1nc2[nH]cnc2c(=O)[nH]1 [Guanine]
area under OmniLog respiration curve [1, 5]: 27.5 ± 39
DuctApe activity index [2, 5]: 0 (inactive)

O=C1CC[C@@H](C(=O)O)O1 [a-Hydroxyglutaric acid-g-Lactone]
area under OmniLog respiration curve [1, 4]: 4.72
DuctApe activity index [2, 4]: 0 (inactive)

NC(=O)C[C@@H](N)C(=O)O [D-Asparagine]
area under OmniLog respiration curve [1, 5]: 1420 ± 780
DuctApe activity index [2, 5]: 2.33 (inactive)

O=C(O)CP(=O)(O)O [Phosphono Acetic acid]
area under OmniLog respiration curve [1, 7]: 143 ± 120
DuctApe activity index [2, 7]: 1.33 (inactive)

N[C@H](CS)C(=O)O [D-Cysteine]
area under OmniLog respiration curve [1, 8]: 7100 ± 110
DuctApe activity index [2, 8]: 7.33 (active)

NCCO [2-Aminoethanol]
area under OmniLog respiration curve [1, 3]: 149 ± 200
DuctApe activity index [2, 3]: 0 (inactive)

CC[C@H](O)C(=O)O [a-Hydroxybutyric acid]
area under OmniLog respiration curve [1, 4]: 2930 ± 240
DuctApe activity index [2, 4]: 4 (active)

CCC(N)C(=O)O (racemic) [DL-a-Amino-N-Butyric acid]
area under OmniLog respiration curve [1, 5]: 6040 ± 1200
DuctApe activity index [2, 5]: 7 (active)

O=C(O)CCC(=O)C(=O)O [a-Ketoglutaric acid]
area under OmniLog respiration curve [1, 4]: 5770 ± 360
DuctApe activity index [2, 4]: 6.67 (active)

O=C(O)[C@]1(O)C[C@@H](O)[C@@H](O)[C@H](O)C1 [Quinic acid]
area under OmniLog respiration curve [1, 4]: 4.72
DuctApe activity index [2, 4]: 0 (inactive)

C=C(OP(=O)(O)O)C(=O)O [Phosphoenol Pyruvate]
area under OmniLog respiration curve [1, 7]: 9270 ± 480
DuctApe activity index [2, 7]: 9 (active)

O=C(O)[C@H](O)[C@@H](O)[C@H](O)[C@H](O)CO [D-Gluconic acid]
area under OmniLog respiration curve [1, 4]: 10300 ± 700
DuctApe activity index [2, 4]: 9 (active)

OC[C@H]1OC(O)[C@H](O)[C@@H](O)[C@@H]1O (stereo partly drawn) [a-D-Glucose]
area under OmniLog respiration curve [1, 6]: 7320 ± 620
DuctApe activity index [2, 6]: 7.67 (active)

C/C=C/C=C/C(=O)O [Sorbic acid]
area under OmniLog respiration curve [1, 4]: 7.09 ± 4.1
DuctApe activity index [2, 4]: 0 (inactive)

CSCC[C@@H](N)C(=O)O [D-Methionine]
area under OmniLog respiration curve [1, 8]: 4590 ± 230
DuctApe activity index [2, 8]: 6.33 (active)

N[C@@H](CS(=O)(=O)O)C(=O)O [L-Cysteic acid]
area under OmniLog respiration curve [1, 8]: 5920 ± 240
DuctApe activity index [2, 8]: 7 (active)

O=C(O)[C@@H]1C[C@@H](O)CN1 [Hydroxy-L-Proline]
area under OmniLog respiration curve [1, 9]: 94.1 ± 78
DuctApe activity index [2, 9]: 0 (inactive)

O=C1NC(=O)C(=O)N1 [Parabanic acid]
area under OmniLog respiration curve [1, 5]: 556 ± 610
DuctApe activity index [2, 5]: 1.33 (inactive)

OC[C@H]1O[C@H](OC[C@H]2O[C@H](O[C@]3(CO)O[C@H](CO)[C@@H](O)[C@@H]3O)[C@H](O)[C@@H](O)[C@@H]2O)[C@H](O)[C@@H](O)[C@H]1O [D-Raffinose]
area under OmniLog respiration curve [1, 6]: 6090 ± 450
DuctApe activity index [2, 6]: 7 (active)

CSCC[C@H](N)C(=O)N[C@@H](C)C(=O)O
area under OmniLog respiration curve [1, 5]: 6410 ± 1200
DuctApe activity index [2, 5]: 7 (active)

CCCCCCCCCC(=O)O [Capric acid]
area under OmniLog respiration curve [1, 4]: 14.2 ± 6.8
DuctApe activity index [2, 4]: 0 (inactive)

O=c1ccn([C@@H]2O[C@H](CO)[C@@H](O)[C@H]2OP(=O)(O)O)c(=O)[nH]1 [Uridine 2`-Monophosphate]
area under OmniLog respiration curve [1, 7]: 6560 ± 4400
DuctApe activity index [2, 7]: 7 (active)

OC[C@H](O)C(O)[C@@H](O)CO [L-Arabitol]
area under OmniLog respiration curve [1, 6]: 4.72
DuctApe activity index [2, 6]: 0 (inactive)

O=C1O[C@H](CO)[C@@H](O)[C@H]1O [D-Ribono-1,4-Lactone]
area under OmniLog respiration curve [1, 4]: 4.72
DuctApe activity index [2, 4]: 0 (inactive)
